# PubChem BioAssay (NCI)
# The panel holds about 83,000 compounds, 20% with a hit somewhere; the sample as a whole holds those more often.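 Method: cells in 96-well plates; compound added at one concentration; 48 h incubation; percent growth measured; values under 10 scored active.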 Activity calls are given as the source filed them.
# Tests used:
# Assay in all cases: NCI-60 one-dose screen, 48 h (100 = growth as untreated, 0 = no growth, -100 = all killed)
# [1] = system: EKVX NSCLC; settings: 10 µM
# [2] = system: SN12C renal; settings: 10 µM
# [3] = system: UO-31 renal; settings: 10 µM
# [4] = system: TK-10 renal; settings: 10 µM
# [5] = system: ACHN renal; settings: 10 µM
# [6] = system: CAKI-1 renal; settings: 10 µM
# [7] = system: A498 renal; settings: 10 µM
# [8] = system: CCRF-CEM leukemia; settings: 10 µM
# [9] = system: MOLT-4 leukemia; settings: 10 µM unless noted
# [10] = system: SR leukemia; settings: 10 µM
# [11] = system: RPMI-8226 leukemia; settings: 10 µM
# [12] = system: OVCAR-8 ovarian; settings: 10 µM
# [13] = system: OVCAR-5 ovarian; settings: 10 µM
# [14] = system: OVCAR-4 ovarian; settings: 10 µM
# [15] = system: SK-OV-3 ovarian; settings: 10 µM
# [16] = system: IGROV1 ovarian; settings: 10 µM
# [17] = system: OVCAR-3 ovarian; settings: 10 µM
# [18] = system: HS 578T breast; settings: 10 µM
# [19] = system: NCI/ADR-RES ovarian; settings: 10 µM
Compound,growth [1],growth [2],growth [3],growth [4],growth [5],growth [6],growth [7],growth [8],growth [9],growth [10],growth [11],growth [12],growth [13],growth [14],growth [15],growth [16],growth [17],growth [18],growth [19]
NCc1c(O)ccc2ccccc12,106% (inactive),90.9% (inactive),81.3% (inactive),108% (inactive),103% (inactive),74.3% (inactive),105% (inactive),93% (inactive),93.3% (inactive),87.8% (inactive),101% (inactive),103% (inactive),96.9% (inactive),111% (inactive),96.9% (inactive),94.7% (inactive),99.4% (inactive),94.5% (inactive),103% (inactive)
Cc1cc(C)c(N2C(=O)CC(Sc3ccccc3N)C2=O)c(C)c1 (stereo unspecified),87.1% (inactive),90.4% (inactive),55.5% (inactive),123% (inactive),87.7% (inactive),47.7% (inactive),54.2% (inactive),34.9% (inactive),76.5% (inactive),23.4% (inactive),66.3% (inactive),91.1% (inactive),118% (inactive),71.4% (inactive),71.6% (inactive),92% (inactive),71.1% (inactive),81% (inactive),75% (inactive)
O=c1[nH]cc(/C=N\Nc2ccccc2)c(=O)[nH]1,56.4% (inactive),68.7% (inactive),26% (inactive),78% (inactive),40.3% (inactive),41.6% (inactive),87.5% (inactive),31.2% (inactive),49.6% (inactive),65.1% (inactive),76.5% (inactive),46.7% (inactive),68.4% (inactive),84.4% (inactive),62.2% (inactive),53.9% (inactive),81.2% (inactive),81.7% (inactive),56.4% (inactive)
Nc1nc(N)c2cc(Sc3ccc4ccccc4c3)ccc2n1,38.2% (inactive),27.9% (inactive),22% (inactive),49.5% (inactive),28.2% (inactive),17.3% (inactive),58.5% (inactive),38.2% (inactive),18.4% (inactive),-26.3% (active),-11.9% (active),34.8% (inactive),50.5% (inactive),–,62.3% (inactive),27.8% (inactive),38.8% (inactive),61.7% (inactive),43.9% (inactive)
N#C/C(=C/N1C(=O)/C(=C/c2ccc([N+](=O)[O-])cc2)SC1=S)c1nc2ccccc2s1,82.3% (inactive),89.3% (inactive),64% (inactive),96.3% (inactive),86.5% (inactive),97% (inactive),6.8% (active),84% (inactive),78.8% (inactive),73.8% (inactive),67.4% (inactive),88.4% (inactive),90.3% (inactive),104% (inactive),82.4% (inactive),69.8% (inactive),82.2% (inactive),90.4% (inactive),92.3% (inactive)
CN(C)c1ccc(/C=C/c2ccnc3ccccc23)cc1N,52.5% (inactive),70.5% (inactive),45.5% (inactive),74.7% (inactive),68.6% (inactive),60.9% (inactive),62.8% (inactive),44.3% (inactive),54.8% (inactive),41.4% (inactive),37.4% (inactive),75.3% (inactive),91.8% (inactive),58.2% (inactive),72% (inactive),65.7% (inactive),70.7% (inactive),80.2% (inactive),68% (inactive)
O=Nc1ccc(Nc2ccccc2)cc1,89.2% (inactive),95.6% (inactive),53.9% (inactive),116% (inactive),41.5% (inactive),66.1% (inactive),87.2% (inactive),2.09% (active),15% (inactive),28.2% (inactive),27.1% (inactive),66.4% (inactive),103% (inactive),57.3% (inactive),108% (inactive),102% (inactive),49.4% (inactive),111% (inactive),87.9% (inactive)
CC[C@@]1(OC(=O)CN(C)C)C(=O)OCc2c1cc1n(c2=O)Cc2cc3c(N)cccc3nc2-1,18.2% (inactive),7.95% (active),-50.8% (active),20.1% (inactive),-49% (active),-20.1% (active),-56.6% (active),5.31% (active),-0.423% (active),-3.07% (active),2.58% (active),14.5% (inactive),15.1% (inactive),10.2% (inactive),2.84% (active),-3.28% (active),-34.2% (active),62.5% (inactive),5.59% (active)
